Measured values from PubChem BioAssay (NCI).
About 83,000 compounds went through this panel and 20% of them were active in at least one assay; those are over-represented in the sample as a whole.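 Step 1: grow cells in 96-well plates. Step 2: add test compound at a single concentration. Step 3: incubate 48 h. Step 4: record percent growth.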 The source made the active and inactive calls. How the source made its calls: active means growth percent below 10; inactive means the rest.

Columns and labels:
Assay in all cases: NCI-60 one-dose screen, 48 h (100 = growth as untreated, 0 = no growth, -100 = all killed)
Conditions in all cases: 10 µM unless noted
HCT-15 colon = test system: HCT-15 colon
HT29 colon = test system: HT29 colon
SNB-75 CNS = test system: SNB-75 CNS
SNB-19 CNS = test system: SNB-19 CNS
U251 CNS = test system: U251 CNS
PC-3 prostate = test system: PC-3 prostate
SK-MEL-5 melanoma = test system: SK-MEL-5 melanoma
UACC-62 melanoma = test system: UACC-62 melanoma
LOX IMVI melanoma = test system: LOX IMVI melanoma
SK-MEL-28 melanoma = test system: SK-MEL-28 melanoma

Measured: growth

O=C(NC1CC(F)C1)c1cc2cccnc2n1-c1ccc(Cl)c(Cl)c1 (stereo not given)
inactive: HCT-15 colon 96.6% | HT29 colon 101% | SNB-75 CNS 89.1% | SNB-19 CNS 95.2% | U251 CNS 93.9% | PC-3 prostate 89.8% | SK-MEL-5 melanoma 98.9% | UACC-62 melanoma 83.7% | LOX IMVI melanoma 89.6% | SK-MEL-28 melanoma 117%

Cn1cc(-c2csc(-c3cn(CCCN4CCOCC4)c4ccccc34)n2)c2cccnc21
inactive: HCT-15 colon 55.5% | HT29 colon 32.9% | SNB-75 CNS 82.6% | SNB-19 CNS 90.8% | U251 CNS 64.3% | PC-3 prostate 68% | SK-MEL-5 melanoma 64.6% | UACC-62 melanoma 92.5% | LOX IMVI melanoma 79% | SK-MEL-28 melanoma 88.6%

Cc1ccc(-c2nc(N3CCNCC3)c3oc(-c4ccc(C)cc4)nc3n2)cc1
inactive: SNB-75 CNS 89% | SNB-19 CNS 39.1% | SK-MEL-5 melanoma 96.5% | UACC-62 melanoma 95.4% | SK-MEL-28 melanoma 83.6%
active: HCT-15 colon -88% | HT29 colon -94.7% | U251 CNS -98.5% | PC-3 prostate -90.2% | LOX IMVI melanoma -79.6%

CCNC(=O)Oc1ccc(/C(=C(/CC)Cc2ccccc2)c2ccc(OCCN3CCCC3)cc2)cc1
inactive: HCT-15 colon 73.1% | HT29 colon 98.6% | SNB-75 CNS 85.5% | SNB-19 CNS 93.4% | U251 CNS 91.7% | PC-3 prostate 75% | SK-MEL-5 melanoma 91.7% | UACC-62 melanoma 98.3% | LOX IMVI melanoma 91.4% | SK-MEL-28 melanoma 99%

CCCCC#Cc1c(I)n(C)c(=O)[nH]c1=O
active: HCT-15 colon -92.5% | HT29 colon -75.3% | U251 CNS 2.73% | UACC-62 melanoma -13.5% | LOX IMVI melanoma -63.7% | SK-MEL-28 melanoma -85.6%
inactive: SNB-75 CNS 82.6% | SNB-19 CNS 99.7% | PC-3 prostate 60.2% | SK-MEL-5 melanoma 62.5%

CN1CCN(Cc2ccc(NC(=O)c3cncc(C#Cc4cnc5ccc(Cl)nn45)c3)cc2C(F)(F)F)CC1
active: HCT-15 colon 0.05% | HT29 colon 2.68% | SNB-75 CNS -52.4% | SNB-19 CNS 6.75% | U251 CNS 4.22% | PC-3 prostate -18.6% | SK-MEL-5 melanoma -58.7% | UACC-62 melanoma -14.5% | LOX IMVI melanoma -44.3% | SK-MEL-28 melanoma -8.84%

O=C(Nc1cnc(Nc2ccc(N3CCOCC3)nc2)nc1Oc1ccc(C(F)(F)F)cc1)c1ccncc1
inactive: HCT-15 colon 96.9% | HT29 colon 101% | SNB-75 CNS 89.8% | SNB-19 CNS 91.1% | U251 CNS 92.1% | PC-3 prostate 97.4% | SK-MEL-5 melanoma 95.3% | UACC-62 melanoma 94.1% | LOX IMVI melanoma 86% | SK-MEL-28 melanoma 95.8%

CO[C@H]1CC(=O)n2c3ccccc3c3c4c(c5c6ccccc6n1c5c32)C(=O)NC4=O
active: SNB-75 CNS 4.5%
inactive: HCT-15 colon 62.4% | HT29 colon 26.3% | SNB-19 CNS 98.4% | U251 CNS 46.8% | PC-3 prostate 54.6% | SK-MEL-5 melanoma 60.7% | UACC-62 melanoma 44.9% | LOX IMVI melanoma 63.8% | SK-MEL-28 melanoma 39.9%

COc1ccc(C2=CN3CC=CC3CC2=O)cc1 (stereo not given)
inactive: HCT-15 colon 95.2% | HT29 colon 90.5% | SNB-75 CNS 90.9% | SNB-19 CNS 105% | U251 CNS 94.5% | PC-3 prostate 92.1% | SK-MEL-5 melanoma 100% | UACC-62 melanoma 105% | LOX IMVI melanoma 104% | SK-MEL-28 melanoma 102%

Cc1nn(-c2cc(NC3CCC(O)CC3)c3c(=O)[nH]c(CCC(F)(F)F)cc3c2)c2c1C(=O)CC(C)(C)C2 (stereo not given)
inactive: HCT-15 colon 31.1% | HT29 colon 13.9% | SNB-75 CNS 56.8% | SNB-19 CNS 63.1% | U251 CNS 56.5% | PC-3 prostate 55.4% | SK-MEL-5 melanoma 51.7% | UACC-62 melanoma 45% | LOX IMVI melanoma 30.2% | SK-MEL-28 melanoma 53.8%

Cc1ccc(S(=O)(=O)c2nc(-c3ccccc3)oc2Sc2nc3ccccc3s2)cc1
inactive: HCT-15 colon 44.8% | HT29 colon 94.2% | SNB-75 CNS 70.8% | SNB-19 CNS 100% | U251 CNS 90.5% | PC-3 prostate 97.2% | SK-MEL-5 melanoma 53.3% | UACC-62 melanoma 80.3% | LOX IMVI melanoma 24.6% | SK-MEL-28 melanoma 109%

O=[N+]([O-])c1cc(NS(=O)(=O)c2ccccc2)ccc1NS(=O)(=O)c1ccccc1
inactive: HCT-15 colon 72.1% | HT29 colon 84.6% | SNB-75 CNS 125% | SNB-19 CNS 108% | U251 CNS 102% | PC-3 prostate 80.7% | SK-MEL-5 melanoma 99.4% | UACC-62 melanoma 85.7% | LOX IMVI melanoma 99% | SK-MEL-28 melanoma 111%

C=C(C)[C@@H]1CCC[C@]2(C(=O)O)CC[C@]3(C)[C@@H](CC[C@@H]4[C@@]5(C)C/C(=C/c6ccncc6)C(=O)C(C)(C)[C@@H]5CC[C@]43C)[C@@H]12
active: HCT-15 colon 5.49% | LOX IMVI melanoma -9.49%
inactive: HT29 colon 14.8% | SNB-75 CNS 52.6% | SNB-19 CNS 46.1% | U251 CNS 17% | PC-3 prostate 27.4% | SK-MEL-5 melanoma 10.6% | UACC-62 melanoma 26.8% | SK-MEL-28 melanoma 48.4%

COc1cc(OC)c(/C=C/C(=O)c2c(O)cc(OC)c(C3CCN(C)CC3)c2OC)c(OC)c1
active: HCT-15 colon -58.1% | HT29 colon -73.4% | SNB-75 CNS -8.19% | SNB-19 CNS -55.9% | U251 CNS -85.6% | PC-3 prostate -16.1% | SK-MEL-5 melanoma -99% | UACC-62 melanoma -83.9% | LOX IMVI melanoma -93.3% | SK-MEL-28 melanoma -100%

CC(C)(C)n1cc(-c2ccnc(NCCCNS(=O)(=O)c3cccc4ccccc34)c2)c(-c2cccc(F)c2)n1
inactive: HCT-15 colon 44.6% | HT29 colon 27.6% | SNB-75 CNS 67.2% | SNB-19 CNS 86.3% | U251 CNS 65% | PC-3 prostate 55.8% | SK-MEL-5 melanoma 74.5% | UACC-62 melanoma 80.5% | LOX IMVI melanoma 54.7% | SK-MEL-28 melanoma 99.9%

COc1ccc(C(O)c2cc3c(N)c(C(=O)Nc4cccc(Cl)c4C)sc3nc2C)cc1 (stereo not given)
active: HT29 colon -7.84% | SNB-75 CNS -11.4% | SK-MEL-5 melanoma -53.7%
inactive: HCT-15 colon 10.8% | SNB-19 CNS 39% | U251 CNS 11.1% | PC-3 prostate 16.7% | UACC-62 melanoma 24.6% | LOX IMVI melanoma 22% | SK-MEL-28 melanoma 57.7%

CCC1S/C(=N\N=C(\C)c2cc3cc(Cl)ccc3o2)N(c2ccccc2)C1=O (stereo not given)
inactive: HCT-15 colon 107% | HT29 colon 111% | SNB-75 CNS 110% | SNB-19 CNS 101% | U251 CNS 99% | PC-3 prostate 84.6% | SK-MEL-5 melanoma 49.5% | UACC-62 melanoma 88.9% | LOX IMVI melanoma 85.4% | SK-MEL-28 melanoma 111%

CCN1C(=O)N(CC)C2C1N=C(SCc1ccc(Cl)cc1)N2/N=C/C=C/c1ccccc1OC (stereo not given)
inactive: HCT-15 colon 31.4% | HT29 colon 58.3% | SNB-75 CNS 50.1% | SNB-19 CNS 79.3% | U251 CNS 68.8% | PC-3 prostate 43.7% | SK-MEL-5 melanoma 44.2% | UACC-62 melanoma 31.2% | LOX IMVI melanoma 44.5% | SK-MEL-28 melanoma 70.9%

Cc1nc2sc(C(=O)Nc3cccc(Br)c3C)c(N)c2cc1C(O)c1ccccc1 (stereo not given)
inactive: HCT-15 colon 10.8% | SNB-75 CNS 52.6% | SNB-19 CNS 25.4% | PC-3 prostate 18.3% | UACC-62 melanoma 18.5% | LOX IMVI melanoma 16.3% | SK-MEL-28 melanoma 55.9%
active: HT29 colon 9.11% | U251 CNS 2.74% | SK-MEL-5 melanoma -50.9%

N#Cc1c(-c2ccccc2)nc(SCC(O)CN2CCOCC2)nc1N1CCOCC1 (stereo not given)
active: SNB-75 CNS -4.63%
inactive: HCT-15 colon 80.1% | HT29 colon 68.5% | SNB-19 CNS 65.8% | U251 CNS 81.4% | PC-3 prostate 56.5% | SK-MEL-5 melanoma 66.6% | UACC-62 melanoma 42.9% | LOX IMVI melanoma 78% | SK-MEL-28 melanoma 59.9%

NS(=O)(=O)c1ccc(-c2cc(-c3nnc(SCC(=O)Nc4ccc(C(=O)/C=C/c5ccc(Cl)cc5)cc4)n3-c3ccccc3)c3ccccc3n2)cc1
inactive: HCT-15 colon 94.7% | HT29 colon 94.9% | SNB-75 CNS 54% | SNB-19 CNS 86.8% | U251 CNS 81.1% | PC-3 prostate 79.8% | SK-MEL-5 melanoma 92.8% | UACC-62 melanoma 71% | LOX IMVI melanoma 88% | SK-MEL-28 melanoma 97%

C[n+]1ccc(CCc2c[nH]c3ccccc23)cc1
inactive: HCT-15 colon 99.7% | HT29 colon 88.8% | SNB-75 CNS 74.6% | SNB-19 CNS 102% | U251 CNS 95.2% | PC-3 prostate 84% | SK-MEL-5 melanoma 104% | UACC-62 melanoma 101% | LOX IMVI melanoma 94.6% | SK-MEL-28 melanoma 100%

N#Cc1c(Nc2ccc(N3CCOCC3)cc2)nc(SCC(=O)c2ccc(Br)cc2)nc1-c1ccccc1
inactive: HCT-15 colon 103% | HT29 colon 98.3% | SNB-75 CNS 97.7% | SNB-19 CNS 117% | U251 CNS 101% | PC-3 prostate 86.1% | SK-MEL-5 melanoma 102% | UACC-62 melanoma 104% | LOX IMVI melanoma 100% | SK-MEL-28 melanoma 104%

COc1cc(Cl)c(C)cc1NC(=O)c1cc2ccccc2cc1O
inactive: HT29 colon 37.8% | SNB-75 CNS 21.4% | SNB-19 CNS 23.1% | UACC-62 melanoma 14.2% | SK-MEL-28 melanoma 36.5%
active: HCT-15 colon 9.39% | U251 CNS 6.67% | PC-3 prostate 2.12% | SK-MEL-5 melanoma -35.1% | LOX IMVI melanoma 2.44%

CN1CCN(CC(=O)Nc2ccc3ncnc(Nc4ccc(Oc5cccc(C(F)(F)F)c5)c(Cl)c4)c3c2)CC1
active: HCT-15 colon -12.2% | HT29 colon -19.2% | U251 CNS 0.145% | SK-MEL-5 melanoma -58% | UACC-62 melanoma -28.8% | LOX IMVI melanoma -94.6% | SK-MEL-28 melanoma -89%
inactive: SNB-75 CNS 68.8% | SNB-19 CNS 28.5% | PC-3 prostate 42.9%

COc1ccc(-c2nc(-c3cn(C)c4ncccc34)cs2)cc1
active: HCT-15 colon -1.17% [100 µM] | HT29 colon -63.2% [100 µM] | SNB-75 CNS -3.6% [100 µM] | U251 CNS 3.9% [100 µM] | PC-3 prostate -28.2% [100 µM] | SK-MEL-5 melanoma -83.4% [100 µM] | UACC-62 melanoma -20.1% [100 µM] | LOX IMVI melanoma -47.1% [100 µM]
inactive: SNB-19 CNS 23.2% [100 µM] | SK-MEL-28 melanoma 37.9% [100 µM]
